This passage reports binding signal results from article PMC11006913.

Substitutions are numbered along the chain they refer to.

Holding throughout (experiment): PBM; 200 nM protein, PBS
Details in all cases: dsDNA, one strand shown

Experiment [1] deals with T1, SIX6 (Homo sapiens, UniProt O95475 114-200, L167I).
T1 sequence: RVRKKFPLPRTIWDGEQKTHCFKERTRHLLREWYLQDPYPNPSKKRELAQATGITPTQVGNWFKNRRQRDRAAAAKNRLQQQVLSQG

Experiment [2] has as its target T2, SIX6 (Homo sapiens, UniProt O95475 114-200, L143V).
T2 sequence: T1 sequence with L30V, I54L

For experiment [3], the target named is T3, SIX6 (Homo sapiens, UniProt O95475 114-200, H141N).
T3 sequence: T1 sequence with H28N, I54L

Experiment [4] has as its target T4, SIX6 (Homo sapiens, UniProt O95475 114-200, T165P).
T4 sequence: T1 sequence with T52P, I54L

For experiment [5], the target named is T5, SIX6 (Homo sapiens, UniProt O95475 114-200, L167M).
T5 sequence: T1 sequence with I54M

Experiment [6] concerns the target T6, SIX6 (Homo sapiens, UniProt O95475 114-200, L143M).
T6 sequence: T1 sequence with L30M, I54L

In experiment [7] the target is T7, SIX6 (Homo sapiens, UniProt O95475 114-200, L143I).
T7 sequence: T1 sequence with L30I, I54L

Experiment [8] has as its target T8, SIX6 (Homo sapiens, UniProt O95475 114-200, T165G).
T8 sequence: T1 sequence with T52G, I54L

Experiment [9] concerns the target T9, SIX6 (Homo sapiens, UniProt O95475 114-200, T139Q).
T9 sequence: T1 sequence with T26Q, I54L

Experiment [10] deals with T10, SIX6 (Homo sapiens, UniProt O95475 114-200, T165A).
T10 sequence: T1 sequence with T52A, I54L

In experiment [11] the target is T11, SIX6 (Homo sapiens, UniProt O95475 114-200, L167V).
T11 sequence: T1 sequence with I54V

Experiment [12] concerns the target T12, SIX6 (Homo sapiens, UniProt O95475 114-200).
T12 sequence: T1 sequence with I54L

For experiment [13], the target named is T13, SIX6 (Homo sapiens, UniProt O95475 114-200, T165I).
T13 sequence: T1 sequence with T52I, I54L

Take GATATCCC: the binding signal in the experiment with SIX6 [1] is 11.1 upbm affinity estimate (log intensity, higher = more binding, comparable within an allelic series); with SIX6 [2], 10.2 upbm affinity estimate (log intensity, higher = more binding, comparable within an allelic series); with SIX6 [3], 11.1 upbm affinity estimate (log intensity, higher = more binding, comparable within an allelic series); in the experiment with SIX6 [4], 9.49 upbm affinity estimate (log intensity, higher = more binding, comparable within an allelic series); with SIX6 [5], 10.8 upbm affinity estimate (log intensity, higher = more binding, comparable within an allelic series); in the experiment with SIX6 [6], 11 upbm affinity estimate (log intensity, higher = more binding, comparable within an allelic series). Also, the binding signal is 10.2 upbm affinity estimate (log intensity, higher = more binding, comparable within an allelic series) in the experiment with SIX6 [7]; 11.2 upbm affinity estimate (log intensity, higher = more binding, comparable within an allelic series) with SIX6 [8]; 11.1 upbm affinity estimate (log intensity, higher = more binding, comparable within an allelic series) in the experiment with SIX6 [9]; 11 upbm affinity estimate (log intensity, higher = more binding, comparable within an allelic series) with SIX6 [10]; 11 upbm affinity estimate (log intensity, higher = more binding, comparable within an allelic series) with SIX6 [11]; 11 upbm affinity estimate (log intensity, higher = more binding, comparable within an allelic series) in the experiment with SIX6 [12]. For the same sequence, the binding signal in the experiment with SIX6 [13] is 11 upbm affinity estimate (log intensity, higher = more binding, comparable within an allelic series).

CGCAAGCG: the binding signal in the experiment with SIX6 [1] was 8.99 upbm affinity estimate (log intensity, higher = more binding, comparable within an allelic series); in the experiment with SIX6 [2], 9.04 upbm affinity estimate (log intensity, higher = more binding, comparable within an allelic series); with SIX6 [3] it was 8.99 upbm affinity estimate (log intensity, higher = more binding, comparable within an allelic series); with SIX6 [4], 9.04 upbm affinity estimate (log intensity, higher = more binding, comparable within an allelic series); in the experiment with SIX6 [5], 9.02 upbm affinity estimate (log intensity, higher = more binding, comparable within an allelic series); in the experiment with SIX6 [6], 9.01 upbm affinity estimate (log intensity, higher = more binding, comparable within an allelic series). The binding signal with SIX6 [7] is 9.04 upbm affinity estimate (log intensity, higher = more binding, comparable within an allelic series); in the experiment with SIX6 [8], 8.96 upbm affinity estimate (log intensity, higher = more binding, comparable within an allelic series); with SIX6 [9] it was 9.04 upbm affinity estimate (log intensity, higher = more binding, comparable within an allelic series); with SIX6 [10], 8.95 upbm affinity estimate (log intensity, higher = more binding, comparable within an allelic series); with SIX6 [11], 8.92 upbm affinity estimate (log intensity, higher = more binding, comparable within an allelic series); with SIX6 [12], 9.01 upbm affinity estimate (log intensity, higher = more binding, comparable within an allelic series). Besides, the binding signal with SIX6 [13] was 8.97 upbm affinity estimate (log intensity, higher = more binding, comparable within an allelic series).

As to GATATCTA, the binding signal with SIX6 [1] was 11.1 upbm affinity estimate (log intensity, higher = more binding, comparable within an allelic series); in the experiment with SIX6 [2], 10.4 upbm affinity estimate (log intensity, higher = more binding, comparable within an allelic series); with SIX6 [3], 11.1 upbm affinity estimate (log intensity, higher = more binding, comparable within an allelic series); in the experiment with SIX6 [4], 9.98 upbm affinity estimate (log intensity, higher = more binding, comparable within an allelic series); with SIX6 [5], 10.8 upbm affinity estimate (log intensity, higher = more binding, comparable within an allelic series); with SIX6 [6], 10.9 upbm affinity estimate (log intensity, higher = more binding, comparable within an allelic series). Also, the binding signal with SIX6 [7] is 10.3 upbm affinity estimate (log intensity, higher = more binding, comparable within an allelic series); in the experiment with SIX6 [8], 11.1 upbm affinity estimate (log intensity, higher = more binding, comparable within an allelic series); in the experiment with SIX6 [9] it was 11 upbm affinity estimate (log intensity, higher = more binding, comparable within an allelic series); with SIX6 [10], 11 upbm affinity estimate (log intensity, higher = more binding, comparable within an allelic series); with SIX6 [11], 10.9 upbm affinity estimate (log intensity, higher = more binding, comparable within an allelic series); with SIX6 [12], 10.9 upbm affinity estimate (log intensity, higher = more binding, comparable within an allelic series). For the same sequence, the binding signal with SIX6 [13] is 10.9 upbm affinity estimate (log intensity, higher = more binding, comparable within an allelic series).

Turning to ATTATACC, the binding signal with SIX6 [1] was 10.8 upbm affinity estimate (log intensity, higher = more binding, comparable within an allelic series); in the experiment with SIX6 [2] it was 10.3 upbm affinity estimate (log intensity, higher = more binding, comparable within an allelic series); in the experiment with SIX6 [3] it was 10.7 upbm affinity estimate (log intensity, higher = more binding, comparable within an allelic series); in the experiment with SIX6 [4] it was 10.1 upbm affinity estimate (log intensity, higher = more binding, comparable within an allelic series); with SIX6 [5], 10.5 upbm affinity estimate (log intensity, higher = more binding, comparable within an allelic series); in the experiment with SIX6 [6], 10.8 upbm affinity estimate (log intensity, higher = more binding, comparable within an allelic series). Moreover, the binding signal with SIX6 [7] was 10.3 upbm affinity estimate (log intensity, higher = more binding, comparable within an allelic series); with SIX6 [8] it was 10.8 upbm affinity estimate (log intensity, higher = more binding, comparable within an allelic series); with SIX6 [9], 10.8 upbm affinity estimate (log intensity, higher = more binding, comparable within an allelic series); in the experiment with SIX6 [10] it was 10.7 upbm affinity estimate (log intensity, higher = more binding, comparable within an allelic series); with SIX6 [11] it was 10.5 upbm affinity estimate (log intensity, higher = more binding, comparable within an allelic series); with SIX6 [12], 10.7 upbm affinity estimate (log intensity, higher = more binding, comparable within an allelic series). Further, the binding signal in the experiment with SIX6 [13] is 10.6 upbm affinity estimate (log intensity, higher = more binding, comparable within an allelic series).

On to GGCCGGAA, for which the binding signal in the experiment with SIX6 [1] is 9.02 upbm affinity estimate (log intensity, higher = more binding, comparable within an allelic series); with SIX6 [2] it was 8.91 upbm affinity estimate (log intensity, higher = more binding, comparable within an allelic series); with SIX6 [3] it was 8.94 upbm affinity estimate (log intensity, higher = more binding, comparable within an allelic series); with SIX6 [4], 9.01 upbm affinity estimate (log intensity, higher = more binding, comparable within an allelic series); with SIX6 [5] it was 8.98 upbm affinity estimate (log intensity, higher = more binding, comparable within an allelic series); in the experiment with SIX6 [6], 9 upbm affinity estimate (log intensity, higher = more binding, comparable within an allelic series). The binding signal in the experiment with SIX6 [7] was 8.95 upbm affinity estimate (log intensity, higher = more binding, comparable within an allelic series); with SIX6 [8] it was 8.98 upbm affinity estimate (log intensity, higher = more binding, comparable within an allelic series); in the experiment with SIX6 [9], 9.04 upbm affinity estimate (log intensity, higher = more binding, comparable within an allelic series); with SIX6 [10], 8.94 upbm affinity estimate (log intensity, higher = more binding, comparable within an allelic series); with SIX6 [11] it was 9.02 upbm affinity estimate (log intensity, higher = more binding, comparable within an allelic series); with SIX6 [12], 8.92 upbm affinity estimate (log intensity, higher = more binding, comparable within an allelic series). In the experiment with SIX6 [13], the binding signal was 8.95 upbm affinity estimate (log intensity, higher = more binding, comparable within an allelic series).

Consider CGGCGGAA, for which the binding signal with SIX6 [1] is 8.84 upbm affinity estimate (log intensity, higher = more binding, comparable within an allelic series); with SIX6 [2], 8.9 upbm affinity estimate (log intensity, higher = more binding, comparable within an allelic series); in the experiment with SIX6 [3] it was 8.85 upbm affinity estimate (log intensity, higher = more binding, comparable within an allelic series); in the experiment with SIX6 [4], 9.07 upbm affinity estimate (log intensity, higher = more binding, comparable within an allelic series); with SIX6 [5], 8.95 upbm affinity estimate (log intensity, higher = more binding, comparable within an allelic series); in the experiment with SIX6 [6] it was 8.9 upbm affinity estimate (log intensity, higher = more binding, comparable within an allelic series). Also, the binding signal is 8.96 upbm affinity estimate (log intensity, higher = more binding, comparable within an allelic series) with SIX6 [7]; 9.04 upbm affinity estimate (log intensity, higher = more binding, comparable within an allelic series) in the experiment with SIX6 [8]; 8.95 upbm affinity estimate (log intensity, higher = more binding, comparable within an allelic series) in the experiment with SIX6 [9]; 8.82 upbm affinity estimate (log intensity, higher = more binding, comparable within an allelic series) with SIX6 [10]; 8.8 upbm affinity estimate (log intensity, higher = more binding, comparable within an allelic series) with SIX6 [11]; 8.95 upbm affinity estimate (log intensity, higher = more binding, comparable within an allelic series) in the experiment with SIX6 [12]. Further, in the experiment with SIX6 [13], the binding signal was 8.9 upbm affinity estimate (log intensity, higher = more binding, comparable within an allelic series).
